Results as given in the supplement of paper PMC10849652.
Targets with a hit are over-represented here; the source holds about 8,800 in all. About 0.5% of all pairs of compound and target were hits. Values without a mark were called inactive.

Columns and labels:
Assay in all cases: log2 fold change, soluble protein after heating vs DMSO (PISA); higher = thermal stabilisation; K562 lysate, 10 uM; active = over 0.2 and 3.5 SD of the protein, either way, in both replicates (recomputed)
alvocidib = compound: CN1CC[C@H](c2c(O)cc(O)c3c(=O)cc(-c4ccccc4Cl)oc23)[C@H](O)C1 [alvocidib]
Outline: (§1)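 Soluble protein was defined as the supernatant remaining after 21,000xg for 90 min, following pooling of heated aliquots and adjustment to 0.5% NP-40 at 4°C. Before that, crude K562 extract at 1 mg/mL protein in PBS pH 7.4 with 1 mM MgCl2 was treated with 10 μM compound for 30 min and heated for 3 min across 48°C-58°C. Quantification used TMTpro 16plex LC-MS/MS with channel sums equalised, and values are log-two fold changes in thermal stability relative to solvent controls from duplicates.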

Tubastatin A = compound: CN1CCc2c(c3ccccc3n2Cc2ccc(C(=O)NO)cc2)C1 [Tubastatin A]
Outline: as §1

[1] = compound: CNC(=O)C1=CC=CC=C1NC2=NC(=NC=C2Cl)NC3=C(C=C(C=C3)N4CCOCC4)OC
Outline: as §1

defactinib = compound: CNC(=O)c1ccc(Nc2ncc(C(F)(F)F)c(NCc3nccnc3N(C)S(C)(=O)=O)n2)cc1 [defactinib]
Outline: as §1

[2] = compound: CNc1nc(-c2ccc3c(N)n[nH]c3c2)cc(N2C[C@@H](C(=O)NC3CCCCC3)CC[C@H]2C)n1
Outline: as §1

encorafenib = compound: COC(=O)N[C@@H](C)CNc1nccc(-c2cn(C(C)C)nc2-c2cc(Cl)cc(NS(C)(=O)=O)c2F)n1 [encorafenib]
Outline: as §1

[3] = compound: COC(=O)[C@H](CCSC)NC(=O)C1=C(C=C(C=C1)NC[C@H](CS)N)C2=CC=CC=C2
Outline: as §1

alisertib = compound: COc1cc(Nc2ncc3c(n2)-c2ccc(Cl)cc2C(c2c(F)cccc2OC)=NC3)ccc1C(=O)O [alisertib]
Outline: as §1

[4] = compound: COc1cc2nc(-c3cc(F)ccc3O)nc(N[C@@H]3CNC[C@H]3C(C)(C)O)c2cc1OC
Outline: as §1

gefitinib = compound: COc1cc2ncnc(Nc3ccc(F)c(Cl)c3)c2cc1OCCCN1CCOCC1 [gefitinib]
Outline: as §1

Chain of UniProt Q5JUR7 (Q5JUR7 whole entry, looked up): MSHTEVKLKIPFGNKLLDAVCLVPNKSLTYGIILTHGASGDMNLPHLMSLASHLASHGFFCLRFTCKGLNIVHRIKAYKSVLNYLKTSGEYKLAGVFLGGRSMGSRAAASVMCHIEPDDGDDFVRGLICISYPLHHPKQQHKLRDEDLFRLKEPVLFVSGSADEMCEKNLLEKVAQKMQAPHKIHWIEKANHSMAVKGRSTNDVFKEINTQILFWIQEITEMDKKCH
Chain of UniProt P42166 (P42166 whole entry, looked up): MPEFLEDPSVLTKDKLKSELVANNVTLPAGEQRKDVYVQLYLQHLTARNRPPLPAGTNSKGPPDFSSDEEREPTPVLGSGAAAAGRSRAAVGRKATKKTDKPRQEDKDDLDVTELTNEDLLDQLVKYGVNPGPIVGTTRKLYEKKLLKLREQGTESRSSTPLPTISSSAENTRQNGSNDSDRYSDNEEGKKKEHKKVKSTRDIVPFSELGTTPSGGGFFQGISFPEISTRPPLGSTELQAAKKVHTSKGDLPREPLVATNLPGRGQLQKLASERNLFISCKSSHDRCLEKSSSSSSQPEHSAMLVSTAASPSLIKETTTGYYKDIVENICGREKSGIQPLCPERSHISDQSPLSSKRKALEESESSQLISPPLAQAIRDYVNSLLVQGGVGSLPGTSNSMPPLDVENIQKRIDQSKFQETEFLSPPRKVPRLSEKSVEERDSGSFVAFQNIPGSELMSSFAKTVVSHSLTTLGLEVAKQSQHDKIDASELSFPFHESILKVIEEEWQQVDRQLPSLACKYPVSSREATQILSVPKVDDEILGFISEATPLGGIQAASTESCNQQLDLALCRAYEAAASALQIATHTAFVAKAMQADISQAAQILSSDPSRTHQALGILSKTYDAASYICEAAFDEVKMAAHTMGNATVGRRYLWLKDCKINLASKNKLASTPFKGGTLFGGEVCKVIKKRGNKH
Chain of UniProt Q9NNW7 (Q9NNW7 whole entry, looked up): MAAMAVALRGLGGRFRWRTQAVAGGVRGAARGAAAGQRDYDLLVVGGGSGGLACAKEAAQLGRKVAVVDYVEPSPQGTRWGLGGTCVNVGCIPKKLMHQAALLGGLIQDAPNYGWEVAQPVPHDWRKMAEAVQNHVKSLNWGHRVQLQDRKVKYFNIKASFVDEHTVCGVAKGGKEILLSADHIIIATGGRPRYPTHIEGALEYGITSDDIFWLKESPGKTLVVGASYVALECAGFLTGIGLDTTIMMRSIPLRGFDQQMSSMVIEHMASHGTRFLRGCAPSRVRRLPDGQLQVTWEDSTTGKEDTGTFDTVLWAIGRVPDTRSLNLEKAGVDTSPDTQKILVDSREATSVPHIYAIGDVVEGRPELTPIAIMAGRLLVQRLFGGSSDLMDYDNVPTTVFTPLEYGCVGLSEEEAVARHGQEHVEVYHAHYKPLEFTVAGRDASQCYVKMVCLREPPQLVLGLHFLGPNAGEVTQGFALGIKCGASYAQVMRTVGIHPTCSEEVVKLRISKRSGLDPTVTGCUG
Chain of UniProt P68371 (P68371 whole entry, looked up): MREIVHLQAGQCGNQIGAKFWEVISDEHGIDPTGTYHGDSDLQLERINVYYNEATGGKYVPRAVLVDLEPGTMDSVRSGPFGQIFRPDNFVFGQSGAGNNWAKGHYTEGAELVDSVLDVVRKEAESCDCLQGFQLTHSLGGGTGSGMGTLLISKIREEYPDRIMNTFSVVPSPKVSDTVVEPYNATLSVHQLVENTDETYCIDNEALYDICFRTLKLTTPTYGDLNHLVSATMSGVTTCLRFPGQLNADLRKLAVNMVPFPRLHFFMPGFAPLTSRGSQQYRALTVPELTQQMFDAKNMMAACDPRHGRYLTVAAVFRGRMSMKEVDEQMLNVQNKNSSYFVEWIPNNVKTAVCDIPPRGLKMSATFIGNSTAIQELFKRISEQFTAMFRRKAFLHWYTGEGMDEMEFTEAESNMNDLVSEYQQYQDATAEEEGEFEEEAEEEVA
Chain of UniProt Q14166 (Q14166 whole entry, looked up): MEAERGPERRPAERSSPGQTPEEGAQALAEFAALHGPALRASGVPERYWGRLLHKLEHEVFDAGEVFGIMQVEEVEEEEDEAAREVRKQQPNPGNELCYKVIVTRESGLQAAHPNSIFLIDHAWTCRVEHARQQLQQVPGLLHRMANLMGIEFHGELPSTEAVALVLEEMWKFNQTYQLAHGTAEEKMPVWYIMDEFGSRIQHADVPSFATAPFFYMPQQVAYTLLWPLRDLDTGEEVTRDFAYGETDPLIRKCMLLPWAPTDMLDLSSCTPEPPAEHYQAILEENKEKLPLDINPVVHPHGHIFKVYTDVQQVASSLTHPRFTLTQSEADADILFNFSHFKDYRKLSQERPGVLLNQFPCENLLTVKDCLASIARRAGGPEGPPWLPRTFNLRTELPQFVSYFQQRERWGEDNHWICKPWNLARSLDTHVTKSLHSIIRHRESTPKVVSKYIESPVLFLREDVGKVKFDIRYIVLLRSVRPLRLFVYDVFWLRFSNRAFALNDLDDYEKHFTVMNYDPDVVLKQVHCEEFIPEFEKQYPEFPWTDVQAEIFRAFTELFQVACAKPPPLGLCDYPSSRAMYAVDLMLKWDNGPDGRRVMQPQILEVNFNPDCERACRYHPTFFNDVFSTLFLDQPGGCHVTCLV
Chain of UniProt Q8WVT3 (Q8WVT3 whole entry, looked up): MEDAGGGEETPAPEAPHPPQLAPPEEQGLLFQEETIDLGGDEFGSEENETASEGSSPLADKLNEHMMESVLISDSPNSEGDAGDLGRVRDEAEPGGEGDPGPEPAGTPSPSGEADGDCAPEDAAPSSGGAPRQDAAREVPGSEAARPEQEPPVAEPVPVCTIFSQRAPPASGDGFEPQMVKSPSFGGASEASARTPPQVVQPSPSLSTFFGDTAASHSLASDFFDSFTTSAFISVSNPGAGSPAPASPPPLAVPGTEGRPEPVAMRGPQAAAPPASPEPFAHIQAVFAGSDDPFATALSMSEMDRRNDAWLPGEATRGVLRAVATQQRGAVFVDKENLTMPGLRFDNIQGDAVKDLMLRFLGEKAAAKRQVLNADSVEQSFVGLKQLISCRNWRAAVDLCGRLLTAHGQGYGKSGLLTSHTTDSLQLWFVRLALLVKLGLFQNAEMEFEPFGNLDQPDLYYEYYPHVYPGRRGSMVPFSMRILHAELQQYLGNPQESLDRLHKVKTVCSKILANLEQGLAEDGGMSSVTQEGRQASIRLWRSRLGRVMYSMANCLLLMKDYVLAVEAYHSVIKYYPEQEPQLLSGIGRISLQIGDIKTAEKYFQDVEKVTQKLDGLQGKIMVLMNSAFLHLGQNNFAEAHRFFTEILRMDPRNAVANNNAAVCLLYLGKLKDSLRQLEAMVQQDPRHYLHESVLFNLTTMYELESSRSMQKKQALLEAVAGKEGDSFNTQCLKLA
Chain of UniProt Q96DX7 (Q96DX7 whole entry, looked up): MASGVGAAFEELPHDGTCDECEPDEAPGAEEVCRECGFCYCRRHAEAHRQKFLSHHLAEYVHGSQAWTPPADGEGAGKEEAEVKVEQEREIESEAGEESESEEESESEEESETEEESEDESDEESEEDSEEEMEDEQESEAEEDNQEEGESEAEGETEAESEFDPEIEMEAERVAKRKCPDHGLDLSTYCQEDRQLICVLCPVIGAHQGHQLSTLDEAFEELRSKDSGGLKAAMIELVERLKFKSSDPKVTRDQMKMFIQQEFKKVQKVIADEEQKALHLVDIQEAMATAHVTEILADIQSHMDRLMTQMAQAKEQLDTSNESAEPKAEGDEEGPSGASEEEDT
Chain of UniProt Q96CW5 (Q96CW5 whole entry, looked up): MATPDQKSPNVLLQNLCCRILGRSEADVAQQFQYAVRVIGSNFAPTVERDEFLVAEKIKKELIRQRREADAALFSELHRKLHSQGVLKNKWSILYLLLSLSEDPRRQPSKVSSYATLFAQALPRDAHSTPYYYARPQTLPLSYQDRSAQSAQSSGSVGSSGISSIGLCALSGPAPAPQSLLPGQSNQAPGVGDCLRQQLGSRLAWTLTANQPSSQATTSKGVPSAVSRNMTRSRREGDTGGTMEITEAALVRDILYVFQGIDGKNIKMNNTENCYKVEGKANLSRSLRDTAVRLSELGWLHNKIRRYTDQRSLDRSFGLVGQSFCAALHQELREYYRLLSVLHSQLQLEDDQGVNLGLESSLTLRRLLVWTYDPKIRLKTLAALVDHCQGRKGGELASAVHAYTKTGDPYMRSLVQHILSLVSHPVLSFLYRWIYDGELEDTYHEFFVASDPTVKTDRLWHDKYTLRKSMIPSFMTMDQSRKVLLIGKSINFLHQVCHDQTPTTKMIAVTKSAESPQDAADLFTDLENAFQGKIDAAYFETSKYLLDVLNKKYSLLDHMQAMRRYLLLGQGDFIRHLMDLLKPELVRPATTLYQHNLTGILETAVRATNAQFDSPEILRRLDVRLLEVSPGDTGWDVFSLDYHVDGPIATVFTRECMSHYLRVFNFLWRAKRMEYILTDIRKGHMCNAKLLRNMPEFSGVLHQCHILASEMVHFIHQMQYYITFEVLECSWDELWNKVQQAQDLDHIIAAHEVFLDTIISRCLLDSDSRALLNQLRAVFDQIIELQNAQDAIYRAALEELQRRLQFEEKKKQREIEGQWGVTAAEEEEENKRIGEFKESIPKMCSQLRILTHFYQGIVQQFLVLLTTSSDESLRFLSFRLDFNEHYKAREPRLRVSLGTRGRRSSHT
Chain of UniProt Q9BZV1 (Q9BZV1 whole entry, looked up): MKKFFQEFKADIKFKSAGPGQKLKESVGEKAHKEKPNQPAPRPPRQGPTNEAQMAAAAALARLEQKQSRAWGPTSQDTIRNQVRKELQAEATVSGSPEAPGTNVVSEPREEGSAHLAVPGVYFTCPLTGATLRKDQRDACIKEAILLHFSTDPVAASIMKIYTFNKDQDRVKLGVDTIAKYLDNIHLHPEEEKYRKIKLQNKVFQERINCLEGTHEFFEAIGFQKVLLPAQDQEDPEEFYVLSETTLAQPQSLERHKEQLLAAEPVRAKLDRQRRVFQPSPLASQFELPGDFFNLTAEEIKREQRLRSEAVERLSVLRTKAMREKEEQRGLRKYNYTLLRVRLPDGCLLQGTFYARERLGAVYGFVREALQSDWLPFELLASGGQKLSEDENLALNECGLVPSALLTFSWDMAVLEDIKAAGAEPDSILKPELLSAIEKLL

Target	log2 fold change (alvocidib)	log2 fold change (Tubastatin A)	log2 fold change [1]	log2 fold change (defactinib)	log2 fold change [2]	log2 fold change (encorafenib)	log2 fold change [3]	log2 fold change (alisertib)	log2 fold change [4]	log2 fold change (gefitinib)
TXNRD2 (UniProt Q9NNW7)	-0.006	0.021	0.018	0.015	0.007	0.039	-0.034	0	0.008	-0.064
TIAL1 isoform 2 (UniProt Q01085)	-0.005	0.05	-0.015	0.006	-0.005	0.009	-0.053	0.027	0.013	0.041
TRIM44 (UniProt Q96DX7)	0	-0.013	0.057	-0.045	0.04	-0.047	-0.034	0.041	-0.121	0.088
UBXN6 (UniProt Q9BZV1)	0.014	-0.087	0.03	-0.019	0.055	0.042	0.104	0.017	0.006	0.006
TUBGCP3 (UniProt Q96CW5)	-0.003	-0.094	0.026	0.022	-0.024	0.024	0.011	0.044	-0.017	0.056
UBE2L6 (UniProt O14933)	0.034	-0.051	0.082	0.065	-0.005	0.06	-0.36 (active)	0.004	-0.026	0.092
TRAPPC12 (UniProt Q8WVT3)	-0.009	-0.079	0.063	0.002	-0.039	0.065	0.057	0.034	0.01	0.022
TUBB4B (UniProt P68371)	0.032	-0.017	0.024	0.018	-0.039	-0.03	0.067	0.019	-0.013	-0.028
TNPO3 (UniProt Q9Y5L0)	0.003	-0.04	0	-0.007	-0.007	0	-0.108	-0.001	0.023	-0.018
TMPO (UniProt P42166)	-0.196	-0.145	0.002	0.028	-0.003	0.011	0.174	-0.024	0.012	0.011
TMEM70 (UniProt Q9BUB7)	-0.037	-0.015	-0.025	-0.001	-0.056	0.021	-0.002	0.024	-0.041	-0.036
UBA1 (UniProt P22314)	0.012	-0.082	0.007	-0.011	-0.026	-0.017	0.139	0.001	0.002	-0.01
TTLL12 (UniProt Q14166)	0.039	-0.212	-0.003	0.018	-0.03	-0.009	0.032	0	0.003	0.039
TEX30 (UniProt Q5JUR7)	-0.021	-0.066	0.066	-0.097	0.07	0.047	0.007	0.101	0.041	0.058
TCP11L1 (UniProt Q9NUJ3)	-0.098	-0.006	0.029	0.023	-0.064	0.006	-0.064	-0.022	0.032	-0.001
